Usually inhibition stands for the relative decrease from the control value, in per cent.

Consider 14 molecules from PubChem BioAssay.

Calls of active or inactive are those of the source.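 Rule for the calls, unless noted: active = visually confirmed hit in the image check and inhibition above 20%; inconclusive = visually confirmed hit but inhibition not above 20%; inactive = no visual hit in the image check.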

The nature of experiment [1]: inhibitors of TNFa-induced NFkB p65 translocation, primary screen, imaging, HUVEC, MLSMR starter and 10KST1 sets (AID 438;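 active = inhibition above 20% together with a positive visual image hit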;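 note: compound added about 3h40 before a 20 min TNFalpha stimulation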;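 for inhibition: signal is the nuclear over cytoplasmic p65 intensity ratio per well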). To be noted: HUVEC TNFa-induced p65 nuclear translocation; cell count: measured here: nuclei count (cytotoxicity indicator), at 2.08 µM; inhibition: at 2 µM, stronger effect = higher value, 0% TNFa-plus-vehicle, 100% no-TNFa wells.
Experiment [2] is described as follows: inhibitors of mutant huntingtin aggregation, primary screen, imaging, exon1htt(103Q)mCFP cells, high-content imaging (AID 483;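 active = visual image review flags a hit and inhibition of aggregation exceeds 20%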;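 note: compound exposure lasted 3 days before fixation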;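 for nuclei count: percent of the per-plate median nuclei count of sample wells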). To be noted: exon1htt(103Q)mCFP cell line, aggregate imaging, at 2 µM; inhibition of aggregation: stronger effect = higher value; nuclei count: measured here: cell count, toxicity.
Experiment [3] is described as follows: inhibitors of E-selectin induction by TNFa, primary screen, imaging, HUVEC, immunofluorescence, MLSMR starter and 10KST1 sets (AID 487).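 For inhibition: signal is fraction of cell area covered by stained E-selectin grains.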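 For nuclei count: 100% = median nuclei count of all wells on the same plate.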 Particulars: HUVEC TNFalpha-induced E-selectin immunofluorescence imaging, at 2 µM; inhibition: stronger effect = higher value; nuclei count: measured here: cell number, toxicity.
In experiment [4] the target is Voltage-gated potassium channel subunit beta-2 (Rattus norvegicus) (UniProt P62483). The experiment in a line: KvBeta enzyme negative modulators, primary screen, biochemical, NADPH fluorescence (AID 622;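 active = fluorescence slope higher than the sample average by over 3 SD, cut at about -0.22 in these data, passing the limit was not always enough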;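 note: slope of raw intensity against log time taken from 70 to 1610 s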). To be noted: recombinant KvBeta, 4-cyanobenzaldehyde reduction, at 10 µM, stronger effect = higher value.
For experiment [5] the target is unchanged. The experiment in a line: KvBeta positive modulators, primary screen, biochemical, NADPH fluorescence (AID 623;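 active = NADPH fluorescence slope more negative than the mean of all samples by about 3 SD, 99.7% confidence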;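 note: fluorescence intensity change per second fitted from 20 to 320 s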). Particulars: Recombinant KvBeta, NADPH fluorescence decrease slope, 10 min; at 10 µM; stronger effect = lower value.
The target in experiment [6] is Alpha-2C adrenergic receptor (Homo sapiens) (UniProt P18825). The experiment in a line: modulators of alpha2C/GIRK thallium flux, primary screen, cell-based, HEK293 alpha2C/GIRK1/2 (AID 624;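 active = fluorescence slope after compound addition differing from the mean of all screened samples at 99.7% confidence, in either direction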;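 note: slope of fluorescence ratio to pre-addition baseline per second over 15 to 24 s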). To be noted: thallium flux BTC fluorescence, at 10 µM, actives lie on both sides.
Experiment [7] can be described thus: inhibitors of Sendai virus-induced IRF3 signaling, primary screen, TLR/RLR signaling modifier project, cell-based, Sendai virus stimulus, luciferase, 10K MLSCN set (AID 602276;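 active = inhibition at or above 50% at 10 µM; inactive = inhibition below 50%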;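 note: firefly luciferase from ISG56 promoter only with Renilla not read in this screen; 0% = Sendai virus plus DMSO and 100% = medium plus DMSO without virus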). Particulars: HEK293 RL24 IRF3 luciferase reporter, at 10 µM, stronger effect = higher value. (In general: A reporter such as luciferase makes a cellular process visible.)
Experiment [8] can be described thus: inhibitors of poly I:C-induced TLR3 signaling, primary screen, cell-based, poly I:C stimulus, luciferase, 10K MLSCN set (AID 602277;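 active = inhibition of the reporter signal at or above 50%; inactive = inhibition below 50%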). To be noted: HEK293-TLR3 RL24 IRF3 luciferase reporter, at 10 µM, stronger effect = higher value.

Alpha-2C adrenergic receptor (Homo sapiens), sequence (P18825 whole entry, looked up): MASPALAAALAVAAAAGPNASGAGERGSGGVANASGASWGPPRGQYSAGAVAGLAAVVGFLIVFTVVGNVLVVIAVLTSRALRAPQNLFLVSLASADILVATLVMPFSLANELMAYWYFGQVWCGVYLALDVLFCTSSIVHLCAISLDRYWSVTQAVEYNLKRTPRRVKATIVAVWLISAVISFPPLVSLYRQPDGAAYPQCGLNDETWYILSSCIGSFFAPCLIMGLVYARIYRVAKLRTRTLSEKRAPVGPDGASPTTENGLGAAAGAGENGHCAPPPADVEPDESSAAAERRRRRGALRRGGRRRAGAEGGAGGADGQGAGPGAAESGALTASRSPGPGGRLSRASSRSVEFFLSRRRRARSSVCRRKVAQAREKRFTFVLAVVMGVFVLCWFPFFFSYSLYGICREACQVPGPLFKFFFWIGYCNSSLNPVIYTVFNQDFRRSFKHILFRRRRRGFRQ
Voltage-gated potassium channel subunit beta-2 (Rattus norvegicus), sequence (P62483 whole entry, looked up): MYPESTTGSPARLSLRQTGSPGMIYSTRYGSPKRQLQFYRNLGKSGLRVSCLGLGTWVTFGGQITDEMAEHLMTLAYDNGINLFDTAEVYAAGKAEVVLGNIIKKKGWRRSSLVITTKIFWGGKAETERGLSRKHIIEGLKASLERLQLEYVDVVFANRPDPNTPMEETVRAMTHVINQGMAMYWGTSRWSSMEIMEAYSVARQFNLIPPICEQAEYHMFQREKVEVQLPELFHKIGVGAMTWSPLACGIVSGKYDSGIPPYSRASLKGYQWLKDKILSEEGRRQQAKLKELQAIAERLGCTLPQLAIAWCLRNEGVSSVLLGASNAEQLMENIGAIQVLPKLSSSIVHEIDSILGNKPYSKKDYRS

`CCN(CC)CCn1c2ccccc2c2nc(C)sc21`: the cell count in experiment [1] stood at 613. The inhibition was -3.3% (inactive) in experiment [1], 34% (inactive) in experiment [3], 16.1% (inactive) in experiment [7] and 21.2% (inactive) in experiment [8]. In addition, the inhibition of aggregation in experiment [2] is -5% (inactive). In addition, the nuclei count was 98.7% in experiment [2] and 86.3% in experiment [3]. Besides, the fluorescence slope in experiment [4] is -0.622 (inactive). In experiment [5], the NADPH fluorescence slope was -3.9e-06 (inactive). In addition, in experiment [6], the slope is 0.00718 (inactive).

Regarding `Cc1cc(Cl)ccc1OCCCC(=O)NO`, in experiment [1], the cell count is 375. For the same molecule, the inhibition in experiment [1] is 0.8% (inactive); in experiment [3], -31.4% (inactive); in experiment [7] it was 9.52% (inactive); in experiment [8], -4.29% (inactive). The inhibition of aggregation in experiment [2] is -15% (inactive). For the same molecule, the nuclei count amounted to 65.5% in experiment [2] and 108% in experiment [3]. Also, the fluorescence slope in experiment [4] is -0.31 (inactive). Besides, the NADPH fluorescence slope in experiment [5] is -1.1e-05 (inactive). In addition, the slope in experiment [6] is 0.00525 (inactive).

In the case of `COc1ccccc1N1CCN(C(=O)C(Cc2ccccc2)NC(=O)C2CCCCC2)CC1` (centres undefined), the cell count in experiment [1] is 370. The inhibition in experiment [1] was -0.9% (inactive); in experiment [3], -114% (inactive); in experiment [7], 0.074% (inactive); in experiment [8], 17.7% (inactive). In addition, the inhibition of aggregation in experiment [2] was 11.3% (inactive). In addition, the nuclei count in experiment [2] is 65.4%; in experiment [3] it was 96.1%. The fluorescence slope in experiment [4] was -0.428 (inactive). For the same molecule, the NADPH fluorescence slope in experiment [5] is -0.000112 (inactive). Moreover, the slope in experiment [6] was 0.00516 (inactive).

Regarding `C=CCOc1ccccc1/C=c1\sc2nc(=O)c(C)nn2c1=O`, the cell count in experiment [1] came out at 704. For the same molecule, the inhibition in experiment [1] was -11.1% (inactive); in experiment [3] it was -31.3% (inactive); in experiment [7], 15.6% (inactive); in experiment [8], 26.5% (inactive). Moreover, in experiment [2], the inhibition of aggregation was 7.5% (inactive). The values for the nuclei count in experiment [2] and in experiment [3] were 100% and 106%, respectively. Moreover, the fluorescence slope in experiment [4] is -0.362 (inactive). Moreover, in experiment [5], the NADPH fluorescence slope was 1.8e-05 (inactive). Besides, in experiment [6], the slope is 0.0042 (inactive).

In the case of `Cc1cc(C)c(OCC(=O)Nc2ccc3c(c2)OCO3)cc1C`, the cell count in experiment [1] stood at 327. Further, the inhibition in experiment [1] is -0.7% (inactive); in experiment [3], 9.8% (inactive); in experiment [7] it was -6.64% (inactive); in experiment [8] it was -49.1% (inactive). The inhibition of aggregation in experiment [2] is 7.3% (inactive). Moreover, the nuclei count amounted to 101% in experiment [2] and 103% in experiment [3]. For the same molecule, the fluorescence slope in experiment [4] is -0.437 (inactive). The NADPH fluorescence slope in experiment [5] is 4.6e-05 (inactive). Also, the slope in experiment [6] was 0.00669 (inactive).

In the case of `Cc1nnc(N(C)C(=O)Cc2ccc3c(c2)OCO3)s1`, in experiment [1], the cell count was determined as 709. For the same molecule, the inhibition in experiment [1] is -6.1% (inactive); in experiment [3] it was 6.8% (inactive); in experiment [7], 21.5% (inactive); in experiment [8], 39.7% (inactive). In addition, the inhibition of aggregation in experiment [2] was 15.2% (inactive). Moreover, the nuclei count in experiment [2] is 107%; in experiment [3], 112%. In experiment [4], the fluorescence slope is -0.55 (inactive). The NADPH fluorescence slope in experiment [5] is 1.1e-05 (inactive). Moreover, the slope in experiment [6] was 0.00419 (inactive).

As for `COc1ccccc1Oc1ccc(S(=O)(=O)N2CCOCC2)cc1S(=O)(=O)N1CCOCC1`, the cell count in experiment [1] amounted to 242. In addition, the inhibition in experiment [1] is 2.9% (inactive); in experiment [3], -142% (inactive); in experiment [7], 10% (inactive); in experiment [8], 1.69% (inactive). Further, the inhibition of aggregation in experiment [2] is 24.3% (inactive). Moreover, the figures for the nuclei count in experiment [2] and in experiment [3] were 106% and 132%, respectively. Also, the fluorescence slope in experiment [4] is -0.377 (inactive). The NADPH fluorescence slope in experiment [5] was 5.2e-07 (inactive). Also, the slope in experiment [6] was 0.00572 (inactive).

`CC(=O)OCC1OC(c2ccccc2)C(OC(C)=O)C(OC(C)=O)C1OC(C)=O` (centres undefined): the cell count in experiment [1] is 274. Further, the inhibition is -5% (inactive) in experiment [1], -26.4% (inactive) in experiment [3], 6.22% (inactive) in experiment [7] and 34.3% (inactive) in experiment [8]. Besides, the inhibition of aggregation in experiment [2] is 15.4% (inactive). For the same molecule, the values for the nuclei count in experiment [2] and in experiment [3] were 59.7% and 106%, respectively. Besides, the fluorescence slope in experiment [4] is -0.351 (inactive). Besides, the NADPH fluorescence slope in experiment [5] is -2.1e-05 (inactive). Besides, the slope in experiment [6] was 0.00646 (inactive).

As to `Cc1cc(NC(=O)CCC(=O)N(c2cccnc2)C(C(=O)NC2CCCC2)c2ccccc2F)no1` (centres undefined), the cell count in experiment [1] amounted to 557. The inhibition in experiment [1] is -9% (inactive); in experiment [3], -19.7% (inactive); in experiment [7], -5.41% (inactive); in experiment [8], -11% (inactive). Moreover, the inhibition of aggregation in experiment [2] was 11.8% (inactive). Also, the nuclei count in experiment [2] stood at 107%; in experiment [3], 116%. In experiment [4], the fluorescence slope is -0.62 (inactive). The NADPH fluorescence slope in experiment [5] is -5.7e-06 (inactive). For the same molecule, the slope in experiment [6] was 0.00332 (inactive).

As for `COc1ccc(-c2nc3cc(NC(=O)Cc4ccc(OC)c(OC)c4)ccc3o2)cc1`, the cell count in experiment [1] was 581. Moreover, the inhibition in experiment [1] was -25.3% (inactive); in experiment [3] it was -13.5% (inactive); in experiment [7] it was -9.84% (inactive); in experiment [8] it was -114% (inactive). In addition, the inhibition of aggregation in experiment [2] is -10.5% (inactive). Besides, the nuclei count in experiment [2] was 88.5%; in experiment [3], 114%. Moreover, the fluorescence slope in experiment [4] was -0.468 (inactive). Further, the NADPH fluorescence slope in experiment [5] is -4.6e-05 (inactive). In addition, the slope in experiment [6] is 0.00505 (inactive).

With `O=c1c2ccccc2c(/C=N/n2cnnc2)c(O)n1-c1ccccc1`, the cell count in experiment [1] was 408. Further, the inhibition was -1.9% (inactive) in experiment [1], -12.2% (inactive) in experiment [3], -3.33% (inactive) in experiment [7] and 6.58% (inactive) in experiment [8]. Besides, the inhibition of aggregation in experiment [2] was -43% (inactive). Moreover, the nuclei count came out at 58.6% in experiment [2] and 101% in experiment [3]. Besides, the fluorescence slope in experiment [4] was -0.102 (active). The NADPH fluorescence slope in experiment [5] is -7.7e-05 (inactive). For the same molecule, the slope in experiment [6] was 0.00664 (inactive).

Regarding `CN(C)S(=O)(=O)NC(c1ccccc1)c1ccccc1`, in experiment [1], the cell count came to 671. Besides, the inhibition in experiment [1] was 5.8% (inactive); in experiment [3], 14.6% (inactive); in experiment [7], 20.5% (inactive); in experiment [8], 21.8% (inactive). Further, the inhibition of aggregation in experiment [2] was 3.3% (inactive). Further, the nuclei count in experiment [2] came to 102%; in experiment [3] it was 99.9%. For the same molecule, the fluorescence slope in experiment [4] was -0.413 (inactive). Further, the NADPH fluorescence slope in experiment [5] was -3.1e-05 (inactive). For the same molecule, the slope in experiment [6] is 0.00605 (inactive).

As to `Cc1cc(C)n2nc(SCc3cc(=O)n4ccccc4n3)nc2n1`, the cell count in experiment [1] was found to be 536. The inhibition in experiment [1] is -16.3% (inactive); in experiment [3], -75.8% (inactive); in experiment [7] it was 5.17% (inactive); in experiment [8] it was 14.4% (inactive). In addition, the inhibition of aggregation in experiment [2] is 13% (inactive). Besides, the nuclei count in experiment [2] came out at 66.3%; in experiment [3] it was 112%. Further, the fluorescence slope in experiment [4] is -0.29 (inactive). The NADPH fluorescence slope in experiment [5] is -4.7e-06 (inactive). Also, the slope in experiment [6] is 0.00424 (inactive).

Take `COC(=O)c1ccccc1OCC(=O)NC1CCCCC1`: the cell count in experiment [1] came out at 400. The inhibition in experiment [1] was 2.8% (inactive); in experiment [3] it was -140% (inactive); in experiment [7] it was -18.9% (inactive); in experiment [8] it was -61.5% (inactive). The inhibition of aggregation in experiment [2] is -13.9% (inactive). Further, the nuclei count stood at 110% in experiment [2] and 112% in experiment [3]. Besides, the fluorescence slope in experiment [4] is -0.511 (inactive). Also, the NADPH fluorescence slope in experiment [5] is -1.1e-05 (inactive). Also, the slope in experiment [6] is 0.00395 (inactive).
